A short description of test [1]: anti-His antibody binders, primary screen, artefact control for SMM control protein annotation, biochemical, small-molecule microarray, 635 nm fluorescence (AID 1128).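 Note: score merges feature fluorescence with signal-to-noise for each printed compound spot.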 The conditions noted are these: anti-His Alexa647 antibody binding, higher = more signal.
Test [2] concerns Human papillomavirus type 1a E7 protein (residues 1-88). Kind of test: HPV1a E7 small-molecule binders, primary screen, biochemical, small-molecule microarray, residues 1-88, 635 nm (AID 1129). The following applies: small-molecule microarray binding, fluorescence 635 nm; higher = more signal.
In test [3] the target is Focal adhesion kinase 1 (Homo sapiens) (UniProt Q05397). Kind of test: small-molecule microarray binders of FAK, primary screen, biochemical, 635/667 nm fluorescence, BSA, DTT (AID 1130).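 Note: composite of spot emission at 667 nm and signal to noise over triplicate slides.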 The conditions noted are these: PTK2 binding, 635 nm fluorescence, higher = more signal.
Sequence of Focal adhesion kinase 1 (Homo sapiens) (Q05397 whole entry, looked up): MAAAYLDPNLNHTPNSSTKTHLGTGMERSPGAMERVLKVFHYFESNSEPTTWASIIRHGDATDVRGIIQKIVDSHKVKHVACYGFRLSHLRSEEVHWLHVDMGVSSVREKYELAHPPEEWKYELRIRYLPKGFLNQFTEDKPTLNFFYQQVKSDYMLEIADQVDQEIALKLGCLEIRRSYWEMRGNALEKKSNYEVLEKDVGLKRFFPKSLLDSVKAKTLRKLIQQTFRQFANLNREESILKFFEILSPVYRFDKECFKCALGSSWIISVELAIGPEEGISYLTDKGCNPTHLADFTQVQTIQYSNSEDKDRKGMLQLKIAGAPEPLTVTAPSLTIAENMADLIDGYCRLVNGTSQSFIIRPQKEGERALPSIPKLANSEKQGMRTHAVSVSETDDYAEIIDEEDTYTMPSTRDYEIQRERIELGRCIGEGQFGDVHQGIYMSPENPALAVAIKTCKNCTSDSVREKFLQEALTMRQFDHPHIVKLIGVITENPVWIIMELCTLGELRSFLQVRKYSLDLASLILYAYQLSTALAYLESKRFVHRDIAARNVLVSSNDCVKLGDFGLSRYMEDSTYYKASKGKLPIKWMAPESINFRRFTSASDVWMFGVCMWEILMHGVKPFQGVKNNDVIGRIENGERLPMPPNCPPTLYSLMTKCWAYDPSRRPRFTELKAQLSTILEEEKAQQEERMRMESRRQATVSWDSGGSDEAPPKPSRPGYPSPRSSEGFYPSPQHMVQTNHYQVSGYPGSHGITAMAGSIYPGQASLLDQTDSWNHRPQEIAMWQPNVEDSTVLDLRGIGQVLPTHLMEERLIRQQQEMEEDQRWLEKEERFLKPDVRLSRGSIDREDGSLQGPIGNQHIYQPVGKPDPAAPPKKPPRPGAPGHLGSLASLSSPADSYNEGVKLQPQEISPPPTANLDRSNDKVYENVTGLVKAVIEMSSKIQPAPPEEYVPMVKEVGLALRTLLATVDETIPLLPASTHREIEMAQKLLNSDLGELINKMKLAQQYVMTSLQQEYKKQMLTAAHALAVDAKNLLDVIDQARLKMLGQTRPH
Test [4] concerns Fibrinogen (Alexa647-labelled). Kind of test: fibrinogen binders on compound microarrays, profiling panel, artefact control for SMM control-protein annotation, biochemical, small-molecule microarray, 635/667 nm fluorescence (AID 1131).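 Note: z-score merges 667 nm fluorescence with per-spot signal-to-noise over triplicate slides.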 The following applies: fibrinogen-A647 binding fluorescence, higher = more signal.
The target of test [5] is Follistatin (Homo sapiens) (UniProt P19883). Nature of the test: follistatin binders on small-molecule microarrays, primary screen, biochemical, small-molecule microarray, 635/667 nm fluorescence (AID 1132). The conditions noted are these: FST binding, 635 nm fluorescence, higher = more signal.
Sequence of Follistatin (Homo sapiens) (P19883 whole entry, looked up): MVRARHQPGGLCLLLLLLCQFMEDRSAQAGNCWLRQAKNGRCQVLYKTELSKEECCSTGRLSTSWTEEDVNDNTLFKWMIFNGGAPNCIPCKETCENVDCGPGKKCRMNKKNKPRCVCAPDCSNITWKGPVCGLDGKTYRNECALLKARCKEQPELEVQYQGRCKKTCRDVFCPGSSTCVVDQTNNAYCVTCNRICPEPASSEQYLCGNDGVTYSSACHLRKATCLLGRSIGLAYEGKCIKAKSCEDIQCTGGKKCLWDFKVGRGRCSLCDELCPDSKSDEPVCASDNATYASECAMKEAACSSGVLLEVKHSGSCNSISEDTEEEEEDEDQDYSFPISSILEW
Test [6] concerns the target Fibroblast growth factor 2 (Homo sapiens) (UniProt P09038). Kind of test: FGF2 binders on small-molecule microarrays, primary screen, biochemical, small-molecule microarray, 635/667 nm fluorescence (AID 1133). The conditions noted are these: small-molecule microarray binding, FGF2, fluorescence 635/667; higher = more signal.
The nature of test [7]: mitochondrial membrane potential change in A549 cells, profiling panel, cell-based, JC-1 fluorescence, basal, 24 h, 100 nL (AID 1138).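 Note: A549 lung adenocarcinoma cells under basal conditions with no added stimulus; test concentration not given here.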 The conditions noted are these: higher = more signal.
Test [8] deals with Lefty1. Nature of the test: Lefty1 binders on small-molecule microarrays, primary screen, biochemical, small-molecule microarray, 635/667 nm fluorescence (AID 1139). The conditions noted are these: small-molecule microarray binding, fluorescence 635/667; higher = more signal.
Test [9] relates to wheat germ agglutinin (Triticum aestivum), Alexa647-labelled. Kind of test: wheat germ agglutinin binders on compound microarrays, profiling panel, artefact control for SMM control-protein annotation, biochemical, small-molecule microarray, 635/667 nm fluorescence (AID 1140).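 Note: score merges 667 nm feature emission with signal to noise over triplicate slides.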 The following applies: WGA-A647 binding, 635 nm fluorescence, higher = more signal.
Test [10] addresses Luciferin 4-monooxygenase (Photinus pyralis) (UniProt P08659). Nature of the test: firefly luciferase enzyme inhibitors, primary screen, biochemical, luminescence, purified enzyme, 2006 set (AID 1141).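 Note: cell-free assay with purified firefly luciferase at 100 ng per well in PBS; test concentration not given here.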 The conditions noted are these: SteadyGlo luminescence, 30 min, higher = more signal, called active from +8 up or from −8 down.
Test [11] deals with Wnt5a (protein binding on small-molecule microarray). Kind of test: Wnt5a binders on small-molecule microarray, primary screen, biophysical, 635/667 nm fluorescence (AID 1142).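 Note: fluorescence read at 667 nm with signal to noise per printed feature.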 The conditions noted are these: 635 nm fluorescence, higher = more signal.
Test [12] is described as follows: cell viability in Huh7 cells, primary screen, cytotoxicity control for HCV replication inhibitor project, CellTiter-Glo luminescence, basal, 48 h (AID 1143).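 Note: Huh7 hepatoma cells carrying a hepatitis C replication reporter with no stimulus; test concentration not given here.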 The following applies: Huh7 HCV replicon, higher = more signal, called active from +8 up or from −8 down. On the technique in general: In ATP-based viability assays light output follows the ATP content of the culture.

Test [13] is described as follows: P. aeruginosa biofilm formation inhibitors, primary screen, PAO1 strain, BacTiter-Glo luminescence, LB-PBS (AID 1144). The following applies: 12 h, higher = more signal.
Test [14] in a line: CREB reporter modulators without forskolin, primary screen, cell-based, PC12, CRE-LacZ reporter, unstimulated (AID 1145). The following applies: no forskolin, luminescence, 4.5 h, higher = more signal, called active from +8 up or from −8 down.
A short description of test [15]: CREB reporter modulators under forskolin, primary screen, cell-based, PC12, CRE-LacZ reporter, forskolin-stimulated (AID 1146).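 Note: PC12 cells with 6xCRE LacZ reporter stimulated by forskolin 10 µM; beta-galactosidase reporter signal reflecting CREB driven transcription.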 The following applies: luminescence, 4.5 h, higher = more signal, called active from +8 up or from −8 down.
In test [16] the target is Streptavidin (Streptomyces avidinii) (UniProt P22629). Nature of the test: streptavidin binders on small-molecule microarray, primary screen, artefact control for SMM compound annotation, biophysical, 635/667 nm fluorescence (AID 1147).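 Note: signal reflects streptavidin binding to arrayed compounds as a control protein.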 The following applies: streptavidin binding, higher = more signal.
Sequence of Streptavidin (Streptomyces avidinii) (P22629 whole entry, looked up): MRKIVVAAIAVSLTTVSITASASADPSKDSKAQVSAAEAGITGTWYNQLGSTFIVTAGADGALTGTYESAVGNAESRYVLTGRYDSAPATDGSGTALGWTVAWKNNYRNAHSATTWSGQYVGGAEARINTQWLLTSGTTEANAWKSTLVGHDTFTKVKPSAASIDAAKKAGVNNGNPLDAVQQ
Test [17] can be described thus: small-molecule binders of probe aInhba, primary screen, biochemical, small-molecule microarray, 635/667 nm fluorescence (AID 1148).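 Note: score merges 667nm spot fluorescence with signal-to-noise for antibody binding to printed compounds.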 The conditions noted are these: higher = more signal.
The target of test [18] is Torsin-1A (Homo sapiens) (UniProt O14656). Kind of test: torsin A binders from cell lysate, primary screen, small-molecule microarray, wild-type, 635/667 nm (AID 1149). The conditions noted are these: COS7 hTOR1A-WT lysate, 635 nm fluorescence, higher = more signal.
Sequence of Torsin-1A (Homo sapiens) (O14656 whole entry, looked up): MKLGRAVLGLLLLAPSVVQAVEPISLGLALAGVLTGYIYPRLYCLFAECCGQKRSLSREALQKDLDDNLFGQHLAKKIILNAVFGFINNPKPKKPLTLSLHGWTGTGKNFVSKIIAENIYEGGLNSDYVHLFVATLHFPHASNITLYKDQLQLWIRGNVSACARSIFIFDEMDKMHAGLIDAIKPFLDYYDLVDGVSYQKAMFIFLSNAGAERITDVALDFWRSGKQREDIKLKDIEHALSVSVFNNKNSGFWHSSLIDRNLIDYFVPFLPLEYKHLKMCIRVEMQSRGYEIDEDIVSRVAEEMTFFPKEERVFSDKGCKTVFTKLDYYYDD
For test [19] the target is unchanged. Kind of test: small-molecule binders of mutant TOR1A in lysate, primary screen, cell lysate, small-molecule microarray, COS7 lysate, 635/667 nm fluorescence (AID 1150).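 Note: score pools 667 nm emission and signal to noise measuring lysate protein binding.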 The following applies: COS7 hTOR1A mutant lysate, 635 nm fluorescence, higher = more signal.
The subject of test [20] is Sonic hedgehog protein (Shh). Kind of test: small-molecule binders of Shh protein, primary screen, biochemical, small-molecule microarray, 635/667 nm fluorescence (AID 1151).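 Note: Shh protein binding to compounds spotted on small-molecule microarray slides; score combines spot fluorescence intensity with signal-to-noise across triplicate slides.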 The conditions noted are these: small-molecule microarray binding, 635 nm fluorescence; higher = more signal.

Each structure is given as a SMILES string. Active and inactive are the calls of the source. Unless noted, the rule behind the calls is not given here.

Sequence of Fibroblast growth factor 2 (Homo sapiens) (P09038 whole entry, looked up): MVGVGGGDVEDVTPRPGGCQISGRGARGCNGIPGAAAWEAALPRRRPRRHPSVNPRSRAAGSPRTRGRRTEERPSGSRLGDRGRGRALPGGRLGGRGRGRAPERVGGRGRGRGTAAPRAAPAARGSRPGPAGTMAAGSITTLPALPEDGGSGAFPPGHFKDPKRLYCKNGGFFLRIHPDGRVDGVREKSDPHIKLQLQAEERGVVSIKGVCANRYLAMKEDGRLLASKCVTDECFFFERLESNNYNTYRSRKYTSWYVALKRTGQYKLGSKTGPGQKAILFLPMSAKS
Sequence of Luciferin 4-monooxygenase (Photinus pyralis) (P08659 whole entry, looked up): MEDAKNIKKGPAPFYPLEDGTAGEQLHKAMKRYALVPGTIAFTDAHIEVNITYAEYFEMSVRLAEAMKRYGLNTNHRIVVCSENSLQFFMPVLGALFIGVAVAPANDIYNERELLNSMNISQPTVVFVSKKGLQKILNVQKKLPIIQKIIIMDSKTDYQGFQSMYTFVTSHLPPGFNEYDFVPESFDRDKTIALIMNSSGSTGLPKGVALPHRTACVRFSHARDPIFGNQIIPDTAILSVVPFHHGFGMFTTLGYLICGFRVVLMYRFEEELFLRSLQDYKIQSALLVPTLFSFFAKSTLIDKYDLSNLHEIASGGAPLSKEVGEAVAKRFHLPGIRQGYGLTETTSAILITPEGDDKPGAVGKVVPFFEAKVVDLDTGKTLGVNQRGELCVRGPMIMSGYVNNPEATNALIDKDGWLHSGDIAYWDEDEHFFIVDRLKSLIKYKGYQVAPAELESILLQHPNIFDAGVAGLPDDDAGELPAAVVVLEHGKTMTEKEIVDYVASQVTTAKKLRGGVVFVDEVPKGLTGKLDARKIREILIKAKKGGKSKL

In the case of `O=C(NCC(O)CO)[C@]1(CCS(=O)(=O)c2ccccc2)N=C(c2ccc(OCCCO)cc2)O[C@@H]1c1ccccc1` (stereo not given in full), the composite z-score in test [1] was 1.14; in test [2], 1.27; in test [3], 0.516; in test [4] it was 0.976; in test [5], 0.866; in [6], -0.702. For the same compound, the composite z-score in test [8] was -1.11; in test [9], 1.54; in test [11] it was 0.299; in [16], 1.03; in test [17], -0.0567; in test [18] it was 0.499. In addition, the composite z-score is 1.48 in test [19] and -1.05 in test [20]. Besides, the z-score in [7] was 0.439; in test [10], 0.0334 (inactive); in test [12], -0.084 (inactive); in [13], 0.295 (inactive); in test [14] it was 0.596 (inactive); in test [15] it was -0.0842 (inactive).
For the compound `O=C1O[C@@H](c2ccccc2)[C@@H](c2ccccc2)N2[C@@H](c3ccc(O)cc3)[C@]3(C(=O)Nc4ccccc43)[C@@H](C(=O)NC[C@H](O)c3ccccc3)[C@H]12`, the composite z-score in test [1] is 2.07; in [2] it was -0.366; in test [3], 0.0943; in test [4], -0.406; in [5], 1.02; in test [6] it was 0.797. Further, the composite z-score in test [8] is 0.266; in test [9], 0.0576; in test [11], 0.062; in test [16], -0.26; in test [17] it was -0.176; in test [18] it was -1. The composite z-score in [19] is 0.371; in [20], 0.142. Besides, the z-score was 0.411 in test [7]; 0.807 (inactive) in test [10]; -2.34 (inactive) in [12]; 0.184 (inactive) in test [13]; 0.0921 (inactive) in test [14]; 0.175 (inactive) in test [15].
Regarding `O=C1O[C@@H](c2ccccc2)[C@@H](c2ccccc2)N2[C@@H](c3ccc(O)cc3)[C@]3(C(=O)Nc4ccccc43)[C@@H](C(=O)N3CCCCCCC3)[C@H]12`, the composite z-score in [1] came out at 2.96; in [2] it was 1.23; in test [3], 1.22; in [4], 0.827; in [5], 1.43; in test [6], 1.64. Further, the composite z-score in test [8] is 1.6; in test [9] it was 1.46; in test [11] it was 1.36; in test [16], 2.93; in test [17], 1.98; in test [18], 1.91. For the same compound, the composite z-score in test [19] came to 1.8; in test [20] it was 2.02. Moreover, the z-score is 0.48 in test [7]; 1.04 (inactive) in [10]; -2.61 (inactive) in [12]; -0.279 (inactive) in [13]; 0.0384 (inactive) in [14]; 0.276 (inactive) in test [15].
Consider `CC1(C)C(=O)C(c2ccccc2)=C2CN3C(=O)N(CCc4ccccc4)C(=O)C3(Cc3ccccc3)C=C21` (stereo not given), for which the composite z-score was 0.323 in test [1]; 1.14 in [2]; 0.369 in test [3]; 0.119 in [4]; 0.552 in test [5]; -0.492 in [6]. In addition, the composite z-score is -0.378 in [8]; 1.03 in test [9]; 0.114 in test [11]; 0.982 in test [16]; 0.134 in test [17]; 0.736 in test [18]. Moreover, the composite z-score in [19] is -0.244; in test [20] it was -1.07. Moreover, the z-score in [7] is 0.19; in test [10], 0.245 (inactive); in test [12], -1.13 (inactive); in test [13], -0.741 (inactive); in test [14], 0.576 (inactive); in test [15], 0.15 (inactive).

Source of the values: PubChem BioAssay.
